The full list was thinned out, with hits kept by preference.
Tgondii IFNg: blocks Toxoplasma gondii growth in the presence of IFN-gamma; Toxoplasma gondii growth in IFN-gamma-treated host cells; stronger effect = lower value; activity change, negative = inhibition, % (no concentration beside the values); 69,000 tested, 3.8% active; AID 1259416; in the data active means activity change below about -70%, passing the limit was not always enough;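 further: host cells are HeLa cells infected with Toxoplasma gondii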
Hits are given with their value; – = inactive; ! = repeats disagree.

SMILES	Tgondii IFNg
CC(C)[C@H](NS(=O)(=O)c1ccc(-c2ccc(Br)cc2)cc1)C(=O)O	–
O=C(Nc1ccccc1)OCCCCCOC(=O)Nc1ccccc1	–
CN(Cc1ncc[nH]1)[C@@H]1CS(=O)(=O)C[C@H]1O	–
Clc1ccc(SCc2csc(-c3ccno3)n2)cc1	–
COc1ccc(NC(=O)CSc2nc3ccc(C)cc3cc2C#N)cc1	–
Cc1ccc(S(=O)(=O)NCc2ccccc2)cc1	–
CC(C)NC(=O)N1CC[C@@H]2[C@H]1c1cc(-c3ccc(F)cc3)ccc1N(C)[C@@H]2CO	–
Cc1ccc(CNC(=O)Cn2ncc3c(N4CCOCC4)ncnc32)cc1C	–
COc1cccc(CNC(=O)c2cc3c(s2)CCN3C(=O)c2ccc(F)cc2)c1	-87
C=CCN1C[C@@H]2CN(C(=O)c3cnc[nH]3)C[C@H]2C1=O	–
CCc1ccc(S(=O)(=O)c2cnc(N3CCC(C(N)=O)(N4CCCCC4)CC3)nc2N)cc1	-78.4
Clc1ccc(CNc2nc(SCc3ccc(Cl)cc3)nc3ccccc23)cc1	–
O=C(NC(=S)Nc1ccc(S(=O)(=O)N2CCOCC2)cc1)c1cccs1	–
Cc1nc(-c2ccccc2)sc1CCNS(=O)(=O)c1ccc(Cl)cc1	–
O=C(CCn1nnc2ccccc21)Nc1nnc(COc2ccc(F)cc2)s1	–
CS(=O)(=O)N1CCC2(CC1)CC(NCc1cccs1)c1ccccc12 (centres undefined)	-94.0
Cc1ccc(S(=O)(=O)Nc2cc(=O)[nH]c(SCc3ccccc3Cl)n2)cc1	–
O=S1(=O)c2ccccc2O[C@H]2CCN(Cc3cccc(Cl)c3)CC[C@H]2N1CC1CC1	–
C[C@]12CC[C@@H]3c4ccc(O)cc4CC[C@H]3[C@@H]1C[C@@H](O)[C@@H]2O	–
COCCN1CCN(C(=O)c2ccccn2)Cc2cccnc21	–
c1ccc(CC2=NNC3(CCCCCCC3)S2)cc1	–
CCN1C(=O)CCc2cc(NS(=O)(=O)Cc3ccc(Cl)cc3)ccc21	–
Cn1ncc2c(N3CCC(N4CCCC4)CC3)nc(-c3cccnc3)nc21	–
COCc1ncc(CN2CCC(Cc3ccc(F)cc3)CC2)cn1	–
O=C(Cn1ncc2c(N3CCCC3)ncnc21)Nc1ccc(F)cc1F	–
SMILES	Tgondii IFNg
Cc1ccc(C2c3[nH]c4ccccc4c3CCN2C(=O)COc2ccccc2)cc1 (centres undefined)	-116.9
O=C(CN1CCC(N2CCCCC2)CC1)Nc1ccccc1N1CCOCC1	–
O=S(=O)(NCc1ccccc1)Nc1ccc2nc[nH]c2c1	–
C(=C\c1cccc(N2CCNCC2)c1)/c1ccccc1	–
Cc1ccc(C)c(NC(=O)c2nc(Nc3ccccc3)c3ccccc3n2)c1	–
COC(=O)[C@H]1CN(C(=O)c2ccco2)C[C@@H]1c1ccc(F)cc1	–
COc1ccc(Cl)cc1S(=O)(=O)N1CCc2nc(-c3ccccc3)sc2C1	-118
CC1CCN(c2ncnc3c2cnn3CC(=O)Nc2ccc3c(c2)OCCO3)CC1	–
CCn1cncc1C(=O)NC(Cc1cc(=O)[nH]c(N2CCCC2)n1)c1ccc(F)cc1 (centres undefined)	–
Clc1ccc(SCc2csc(-c3ccc(Cl)cc3)n2)cc1	–
O=S(=O)(c1ccc2c(c1)CCCC2)N1CCC2(CC1)NCCN=C2NC1CCCCCC1	–
COc1ccc(-c2ccc3c(c2)[C@@H]2[C@@H](CCN2C(=O)Nc2ccccc2OC)[C@@H](CO)N3C)cc1	-72
CCOc1ccc(-c2nc(Cn3nnc(C(=O)Nc4ccc(Br)cc4)c3C)c(C)o2)cc1	–
Cc1ccc(NC(=O)CN2C(=O)c3cccc4cccc2c34)cc1	–
O=C(c1ccccc1)c1ccc2[nH]c(=S)[nH]c2c1	-94.0
COc1cc(C(=O)Nc2ccc(-c3nc(-c4ccccc4)co3)cc2)cc(OC)c1OC	–
COc1cc(NC(=O)c2cc3ccccc3o2)ccc1NC(=O)c1cccs1	-111
CC(=O)NCC(=O)N1C[C@H](N(C)Cc2cncnc2)[C@@H]2OCCC[C@@H]21	–
Cc1ccc(-c2nc(Cn3nnc(C(=O)NCc4ccc(F)cc4)c3C)c(C)o2)cc1	–
CCc1nc(OCC(=O)Nc2cc(C)ccc2C)c2ccccc2n1	–
Cc1ccsc1C(=O)N1CCC2(CC1)NC(=O)CC2c1ccccc1 (centres undefined)	–
Cc1cc(Nc2cnccn2)nc(C2CCCN(CCO)C2)n1 (centres undefined)	–
Cc1ccc(NC(=O)c2nnn(Cc3nc(-c4cccc(Cl)c4)oc3C)c2C)c(Br)c1	–
O=C1NCC2(CCCN(C(=O)c3ccccc3-c3ncc[nH]3)C2)O1 (centres undefined)	–
CCCNC(=O)c1cc(-c2cnc(NCc3ccccc3)nc2)cn1C	-82
SMILES	Tgondii IFNg
CN1CCCC1(Cc1ccccc1)C(=O)O (centres undefined)	–
CC(c1ccccc1F)n1cc(C(=O)NCCN(C)C)nn1 (centres undefined)	–
COc1ccc2c(c1)NC1(CCN(S(=O)(=O)c3cc(C)ccc3C)CC1)c1cccn1-2	–
Fc1ccccc1CNc1nc(-c2nnc(-c3ccccc3)o2)nc2ccccc12	-76
O=C(c1ccn[nH]1)N1CCCC2(CC(Oc3cccnc3)CO2)C1 (centres undefined)	-95
CCOC(=O)Cn1c(C)cc(=O)c2ccccc21	–
Cc1cccc(-c2nnc(-c3nc(NCc4ccccc4)c4ccccc4n3)o2)c1	-107
CCc1ccc(Nc2nc(C(=O)NC3CCCC3)nc3ccccc23)cc1	–
O=S(=O)(Cc1ccccc1)N1CCC2(CCN(Cc3ccc(Cl)cc3)C2)C1 (centres undefined)	–
COc1ccc(CC(=O)Nc2ccc(-c3nc(-c4cc(C)ccc4C)co3)cc2)cc1	–
CCS(=O)(=O)N1CCC2(CCOCC2COc2cnccn2)CC1 (centres undefined)	–
CCN1C(=O)CCc2cc(NS(=O)(=O)c3ccc(C#N)cc3)ccc21	-101.9
COC(=O)c1c(NCc2ccc(OC)cc2)c2cccc(Cl)c2[nH]c1=O	–
CN(C)C(=O)COCC1CN(CC2CCOCC2)Cc2ncn(C)c21 (centres undefined)	–
CS(=O)(=O)N1CCN(C2CCOCC2)CC(C(=O)O)C1 (centres undefined)	-100.3
CCc1ccc(S(=O)(=O)N2CCC3(CC2)c2cccn2-c2ccc(C)cc2N3CC)cc1	–
C[C@@H]1CN([C@H](C)CO)C(=O)c2ccccc2-c2ccccc2CO[C@H]1CN(C)C(=O)Nc1ccc(-c2ccccc2)cc1	-76.0
COc1ccccc1NC(=O)N1CCC2(CC1)Nc1cc(C)ccc1-n1cccc12	–
CCOc1ccc(-c2nc(Cn3c(=O)c4c(C)cc(C)nc4n(C)c3=O)c(C)o2)cc1	–
CO[C@@H]1CN(C)C(=O)c2cc(NC(=O)c3ccc(Oc4ccccc4)cc3)ccc2OC[C@@H](C)NC[C@@H]1C	-115
O=S(=O)(Cc1ccccc1)N1CC2CN(Cc3ccccc3)CC2C1 (centres undefined)	–
O=c1ccc2cc(S(=O)(=O)Nc3ccccc3)ccc2[nH]1	–
Cc1ccc(NC2=CC(=O)c3sc(C)nc3C2=O)cc1	-75.6
CN(C)CCNC(=O)c1cc2c(s1)CCN2C(=O)C1CC1	–
Cc1ccc(Nc2nc(C(=O)NC3CCCC3)nc3ccccc23)cc1	–
CC12CCC3c4ccc(O)cc4CCC3C1C[C@H](O)[C@@H]2O (some centres undefined)	–
CCN1C(=O)CCCC12CCCN(C(=O)c1ccc3ccccc3n1)C2 (centres undefined)	–
COc1cc(NC(=O)NC2Cc3ccccc3C2)cc(OC)c1	–
N#CCCNC(=O)c1cc2c(c3ccccc3n2CC2CC2)n1-c1ncccn1	–
O=C(Nc1ccccc1)N(Cc1ccc(Cl)cc1)Cc1nc2ccccc2c(=O)[nH]1	–

Compound activity from PubChem.
